Experimental data: PubChem BioAssay (Tox21)
Values without a mark were called inactive. Records with an inconclusive call do not appear. Where a call stands in place of a potency, no number is given. Active and inactive are the calls of the source. Unless noted, calls come from the whole dose curve.

Target: Androgen receptor (Homo sapiens) (UniProt P10275)
Test: qHTS assay to identify small molecule agonists of the androgen receptor (AR) signaling pathway in the presence of an antagonist (AID 1259381); note: nearly all actives have a fitted effect of over 15% in size; note: potency is the fitted concentration of half-maximal effect
Conditions: MDA-kb2 MMTV-luciferase, AR agonist + nilutamide, 16 h; series mostly up to 92.4 µM
Procedure, shortened: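 Cells are MDA-kb2 (human breast carcinoma, MMTV-luc, AR/GR responsive). Nilutamide is present at 3.0uM final throughout; compounds are added at 15 concentrations and incubated 16hr at 37C before ONE-Glo luminescence detection.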

Sequence of Androgen receptor (Homo sapiens) (P10275 whole entry, looked up): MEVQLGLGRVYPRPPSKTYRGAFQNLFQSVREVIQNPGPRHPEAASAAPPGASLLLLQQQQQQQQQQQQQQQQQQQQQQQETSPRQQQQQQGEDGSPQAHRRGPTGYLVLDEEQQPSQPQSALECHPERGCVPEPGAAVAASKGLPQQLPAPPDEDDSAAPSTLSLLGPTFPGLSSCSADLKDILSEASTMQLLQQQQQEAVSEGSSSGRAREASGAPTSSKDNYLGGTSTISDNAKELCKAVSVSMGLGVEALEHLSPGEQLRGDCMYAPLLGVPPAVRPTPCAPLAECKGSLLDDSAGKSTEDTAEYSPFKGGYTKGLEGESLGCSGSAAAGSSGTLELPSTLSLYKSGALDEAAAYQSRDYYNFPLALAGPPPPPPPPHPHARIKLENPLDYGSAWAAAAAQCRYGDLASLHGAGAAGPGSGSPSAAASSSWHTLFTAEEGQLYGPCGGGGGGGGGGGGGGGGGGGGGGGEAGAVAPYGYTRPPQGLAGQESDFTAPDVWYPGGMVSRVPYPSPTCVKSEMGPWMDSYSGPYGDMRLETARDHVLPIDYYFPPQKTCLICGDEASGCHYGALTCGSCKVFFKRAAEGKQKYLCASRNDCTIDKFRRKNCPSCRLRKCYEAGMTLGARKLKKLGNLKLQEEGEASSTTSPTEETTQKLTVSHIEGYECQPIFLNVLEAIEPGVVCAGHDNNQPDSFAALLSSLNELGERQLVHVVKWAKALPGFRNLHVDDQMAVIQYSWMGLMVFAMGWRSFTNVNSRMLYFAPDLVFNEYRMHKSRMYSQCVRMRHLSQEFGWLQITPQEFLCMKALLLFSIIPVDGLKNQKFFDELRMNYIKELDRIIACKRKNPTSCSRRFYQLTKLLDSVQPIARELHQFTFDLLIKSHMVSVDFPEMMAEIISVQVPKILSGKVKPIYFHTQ

| SMILES | activation | Potency |
| --- | --- | --- |
| CCC[CH2][Sn]([CH2]CCC)([CH2]CCC)[O][Sn]([CH2]CCC)([CH2]CCC)[CH2]CCC | -10.6% [at 8.39 µM] |  |
| CCCCCCC[CH2][Sn]([Cl])([Cl])[CH2]CCCCCCC |  | inactive |
| C[C@]12CC[C@H]3[C@@H](CCC4=CC(=O)CC[C@@H]43)[C@@H]1CC[C@@H]2OC(=O)CCc1ccco1 |  | 0.0237 µM (active) |
| BrCC(Br)(Br)Br |  | inactive |
| C=CCOC(=O)c1ccccc1N |  | inactive |
| Cc1ccc([N+](=O)[O-])[c]2c1[O][Hg]2 |  | inactive |
| S=C=NCCc1ccccc1 |  | inactive |
| Oc1cc(Cl)c(Cl)c(Cl)c1Cl |  | inactive |

Test system: not listed separately
Test: qHTS assay to identify small molecule antagonists of the estrogen receptor beta (ER-beta) signaling pathway - cell viability counter screen (AID 1259382; active = well fitted cell-killing curve with a large enough effect in the repeat runs; note: nearly all actives have a fitted effect of over 55% in size; note: potency is the fitted concentration of half-maximal effect)
Conditions: ER-beta-UAS-bla HEK293T viability, CellTiter-Glo luminescence, 16 h; series mostly up to 92.4 µM
Procedure, shortened: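 Following a 6 hr plating period, HEK293T cells carrying a UAS-driven beta-lactamase reporter under ER-beta control received compounds and 1nM E2 (final). After 16 hr at 37C and 2 hr substrate loading, CellTiter-Glo luminescence indicated viability.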

| SMILES | Potency |
| --- | --- |
| CCC[CH2][Sn]([CH2]CCC)([CH2]CCC)[O][Sn]([CH2]CCC)([CH2]CCC)[CH2]CCC | 1.19 µM (active) |
| O=Cc1ccccc1 | inactive |
| O=[N+]([O-])c1ccc(Cl)c(Cl)c1Cl | inactive |
| CCC1COC(Cn2cncn2)(c2ccc(Cl)cc2Cl)O1 (centres undefined) | inactive |
| C#CC1(O)CCCCC1 | inactive |
| COC(=O)/C=C(\C)OP(=O)(OC)OC | inactive |
| Clc1ccc(C2(Cn3cncn3)OCCO2)c(Cl)c1 | inactive |
| CCOP(=O)(OCC)Oc1cc(C)nc(C(C)C)n1 | inactive |
| CC(C)[C@@H](Nc1ccc(C(F)(F)F)cc1Cl)C(=O)OC(C#N)c1cccc(Oc2ccccc2)c1 (some centres undefined) | inactive |
| CNC(=O)Oc1cc(C)cc(C(C)C)c1 | inactive |
| CCCCCCC[CH2][Sn]([Cl])([Cl])[CH2]CCCCCCC | inactive |
| CSC1=N[C@@](C)(c2ccccc2)C(=O)N1Nc1ccccc1 | inactive |
| C[C@]12CC[C@H]3[C@@H](CCC4=CC(=O)CC[C@@H]43)[C@@H]1CC[C@@H]2OC(=O)CCc1ccco1 | inactive |
| N#Cc1ccc(N(CC(N)=O)CC(F)(F)F)cc1C(F)(F)F | inactive |
| O=C(N[C@@H]1N=C(c2ccccc2F)c2cccc3c2N(CC3)C1=O)c1cc2ccccc2[nH]1 | inactive |
| C=CCOC(=O)c1ccccc1N | inactive |
| COC(=O)c1ccccc1S(=O)(=O)NC(=O)Nc1nc(C)nc(OC)n1 | inactive |
| Cc1ccc([N+](=O)[O-])[c]2c1[O][Hg]2 | 5.31 µM (active) |
| Cc1ccn2nc(S(=O)(=O)Nc3c(F)cccc3F)nc2n1 | inactive |
| S=C=NCCc1ccccc1 | inactive |
| Oc1cc(Cl)c(Cl)c(Cl)c1Cl | inactive |
| CCC(C)Br (centres undefined) | inactive |
| C#CCC1=C(C)C(OC(=O)C2C(C=C(C)C)C2(C)C)CC1=O (centres undefined) | inactive |
| COCCC#N | inactive |
| CCC[CH2][Sn]([CH2]CCC)([CH2]CCC)[CH2]CCC | 43.3 µM (active) |
| COP(=O)(OC)Oc1ccc([N+](=O)[O-])cc1 | inactive |

Target: Estrogen receptor (Homo sapiens) (UniProt P03372)
Sequence (P03372 whole entry, looked up): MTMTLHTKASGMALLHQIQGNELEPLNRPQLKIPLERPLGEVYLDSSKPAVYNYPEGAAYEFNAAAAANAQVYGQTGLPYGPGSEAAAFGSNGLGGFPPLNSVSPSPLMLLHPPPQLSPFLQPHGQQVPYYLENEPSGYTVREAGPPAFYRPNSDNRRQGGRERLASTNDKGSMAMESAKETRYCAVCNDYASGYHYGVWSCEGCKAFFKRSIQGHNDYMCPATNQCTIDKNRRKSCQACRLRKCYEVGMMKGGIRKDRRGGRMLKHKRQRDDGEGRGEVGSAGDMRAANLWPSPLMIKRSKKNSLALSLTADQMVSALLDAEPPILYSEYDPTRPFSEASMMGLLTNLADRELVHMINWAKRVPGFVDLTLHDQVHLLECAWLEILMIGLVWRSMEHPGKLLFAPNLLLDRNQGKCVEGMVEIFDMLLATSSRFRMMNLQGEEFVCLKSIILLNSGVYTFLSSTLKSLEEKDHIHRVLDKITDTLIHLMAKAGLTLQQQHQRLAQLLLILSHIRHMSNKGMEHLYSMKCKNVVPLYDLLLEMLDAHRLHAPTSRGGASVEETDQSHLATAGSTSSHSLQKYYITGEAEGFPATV
Test: qHTS assay to identify small molecule agonists of the estrogen receptor alpha (ER-alpha) signaling pathway in the presence of an antagonist (AID 1259383); note: top concentration of the series differs between compounds; nearly all actives have a fitted effect of over 15% in size
Conditions: VM7Luc4E2 cells, ERE-luciferase, +ICI-182,780, 22 h; series mostly up to 92.4 µM
Procedure, shortened: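 Cells are hormone-deprived for 5 days (charcoal-stripped FBS, no phenol red), plated for 24hr, spiked with 10.0nM ICI-182,780, then dosed at 15 concentrations. After 22hr at 37C, ONE-Glo luminescence reports ERE-luciferase activity.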

| SMILES | activation | Potency |
| --- | --- | --- |
| CCC[CH2][Sn]([CH2]CCC)([CH2]CCC)[O][Sn]([CH2]CCC)([CH2]CCC)[CH2]CCC | -15.3% [at 8.39 µM] |  |
| OCC(Br)CBr (centres undefined) |  | inactive |
| O=[N+]([O-])c1ccc(Cl)c(Cl)c1Cl |  | inactive |
| CCC1COC(Cn2cncn2)(c2ccc(Cl)cc2Cl)O1 (centres undefined) |  | inactive |
| COC(=O)/C=C(\C)OP(=O)(OC)OC |  | inactive |
| CCC[CH2][Sn]([CH2]CCC)([O]C(C)=O)[O]C(C)=O |  | inactive |
| Clc1ccc(C2(Cn3cncn3)OCCO2)c(Cl)c1 |  | inactive |
| [O]=[Cr][O][Cr]=[O] |  | inactive |
| CC(C)[C@@H](Nc1ccc(C(F)(F)F)cc1Cl)C(=O)OC(C#N)c1cccc(Oc2ccccc2)c1 (some centres undefined) |  | inactive |
| Clc1ccc(C(Cl)(Cl)Cl)cc1Cl |  | inactive |
| CC1CN1 (centres undefined) |  | inactive |
| CC(C)c1c(CN(C)C(C)Cc2ccccc2)n(C)n(-c2ccccc2)c1=O (centres undefined) |  | inactive |
| CNC(=O)Oc1cc(C)cc(C(C)C)c1 |  | inactive |
| CCCCCCC[CH2][Sn]([Cl])([Cl])[CH2]CCCCCCC |  | inactive |
| N#Cc1ccc(N(CC(N)=O)CC(F)(F)F)cc1C(F)(F)F |  | inactive |
| BrCC(Br)(Br)Br |  | inactive |
| O=[N+]([O-])c1ccc(CCl)cc1 |  | inactive |
| C=CCOC(=O)c1ccccc1N |  | inactive |
| CC(C)C(Nc1ccc(C(F)(F)F)cc1Cl)C(=O)OC(C#N)c1cccc(Oc2ccccc2)c1 (centres undefined) |  | inactive |
| Cc1ccc([N+](=O)[O-])[c]2c1[O][Hg]2 |  | inactive |
| c1ccc2nc(N3CCNCC3)ccc2c1 |  | inactive |
| Oc1cc(Cl)c(Cl)c(Cl)c1Cl |  | inactive |
| COP(=O)(OC)Oc1ccc([N+](=O)[O-])cc1 |  | inactive |
| Cc1cnc2c(C(=O)O)c(Cl)ccc2c1 |  | inactive |

Test system: not listed separately
Test: qHTS assay to identify small molecule agonists or antagonists of the thyroid stimulating hormone receptor (TSHR) signaling pathway - wild type cell line counter screen (AID 1259384)
Conditions: HEK293 wild type, cAMP HTRF counter-screen; series mostly up to 92.4 µM
Procedure, shortened: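 Wild-type Hek293 cells, 800/well, 18 h at 37C, then compound with Ro20-1724 for 30 min RT. cAMP by HTRF (cAMP-d2/anti-cAMP cryptate), 1 h RT, fluorescence read. 15 concentrations, triplicates.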

| SMILES | cAMP activity change | Potency |
| --- | --- | --- |
| CCC[CH2][Sn]([CH2]CCC)([CH2]CCC)[O][Sn]([CH2]CCC)([CH2]CCC)[CH2]CCC | 1.6% [at 8.39 µM, hits give high values] |  |
| CSSC |  | inactive |
| OCC(Br)CBr (centres undefined) |  | inactive |
| O=Cc1ccccc1 |  | inactive |
| O=[N+]([O-])c1ccc(Cl)c(Cl)c1Cl |  | inactive |
| COC(=O)/C=C(\C)OP(=O)(OC)OC |  | inactive |
| CCC[CH2][Sn]([CH2]CCC)([O]C(C)=O)[O]C(C)=O |  | inactive |
| Nc1cc(Cl)ccc1Cl |  | inactive |
| CC1CN1 (centres undefined) |  | inactive |
| CC(C)c1c(CN(C)C(C)Cc2ccccc2)n(C)n(-c2ccccc2)c1=O (centres undefined) |  | inactive |
| CCCCCCC[CH2][Sn]([Cl])([Cl])[CH2]CCCCCCC |  | inactive |
| O=C(N[C@@H]1N=C(c2ccccc2F)c2cccc3c2N(CC3)C1=O)c1cc2ccccc2[nH]1 |  | inactive |
| O=[N+]([O-])c1ccc(CCl)cc1 |  | inactive |
| COC(=O)c1ccccc1S(=O)(=O)NC(=O)Nc1nc(C)nc(OC)n1 |  | inactive |
| Cc1ccn2nc(S(=O)(=O)Nc3c(F)cccc3F)nc2n1 |  | inactive |
| S=C=NCCc1ccccc1 |  | inactive |
| Oc1cc(Cl)c(Cl)c(Cl)c1Cl |  | inactive |
| C#CCC1=C(C)C(OC(=O)C2C(C=C(C)C)C2(C)C)CC1=O (centres undefined) |  | inactive |
| COCCC#N |  | inactive |
| CCC[CH2][Sn]([CH2]CCC)([CH2]CCC)[CH2]CCC |  | inactive |
| COP(=O)(OC)Oc1ccc([N+](=O)[O-])cc1 |  | inactive |
